# Source: PubChem BioAssay (several laboratories)
# MRP reversal: MRP-mediated drug resistance reversal | differential viability (reversal), % at 10 µM | AID 602 | H69AR cells + 2 uM doxorubicin, CellTiter-Glo, 72 h | hit rate 0.04% among 85,000;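 active = viability drop by adding the cancer drug above about 55%, with treated viability meeting a 40% cutoff, limit read from the data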;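 also: viability without doxorubicin minus viability with 2 µM doxorubicin for each compound; larger differential means the compound sensitizes cells more to doxorubicin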
# F-actin modifier: cytoskeleton assembly modification; HUVEC TNFa F-actin phalloidin imaging, high content; inhibition, % at 2 µM; hit rate 0.18% among 91,000;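 active = inhibition above the batch mean plus 3 SD and confirmed as a hit by visual image inspection, cut at about 30% in these data, passing the limit was not always enough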
# E-sel TNF inh: blocks E-selectin expression induced by TNF alpha | AID 1246 | inhibition, % at 2 µM | HUVEC TNFa-induced E-selectin immunofluorescence, high content | hit rate 0.71% among 120,000;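 active = inhibition above the batch mean plus 3 SD, and confirmed as a hit on visual image review, cut at about 43% in these data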;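 also: 0% = TNF-stimulated DMSO wells and 100% = unstimulated control wells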
# VCAM1 TNFa inh: reduces TNF alpha induced VCAM1 expression in HUVEC. HUVEC TNFa-induced VCAM-1 immunofluorescence, high-content imaging. inhibition, % at 2 µM. hit rate 0.48% among 95,000. AID 802;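 active = inhibition above the batch mean plus 3 SD, with images confirmed as a hit by eye, cut at about 37% in these data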;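 also: 0% = TNF-stimulated DMSO wells and 100% = unstimulated control wells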
# MRP1 act: activators of MRP-1 | viability increase, % at 10 µM | AID 799 | H69AR cells + doxorubicin, viability rescue, CellTiter-Glo | hit rate 0.61% among 140,000;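 active = viability gain under doxorubicin at or above a set limit, the compound median plus 3 SD, cut at about 4.7% in these data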;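 also: MRP-1 overexpressing cells given doxorubicin 25 µM after compound pretreatment; 18-22 h compound pretreatment then 72 h with doxorubicin before readout; 0% = doxorubicin-only wells and 100% = vehicle-treated cells without doxorubicin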
# * hit, by the source's call; u = inconclusive; x = no result given. Only some compounds are listed: those with a hit (about 1.5% of all), similar ones and a draw of the others.
SMILES,MRP reversal,F-actin modifier,E-sel TNF inh,VCAM1 TNFa inh,MRP1 act
CCOC(=O)c1cnc2c(OC)cccc2c1Nc1ccc2c(c1)OCCO2,x,x,x,x,-1.9
COc1ccc(CNC(=O)c2cc3c(s2)CS(=O)C3)cc1 (stereo not given),6.5,7.7,20.7,4.4,-0.4
COc1ccccc1OCCn1cc(C(=O)c2ccco2)c2ccccc21,-9.5,72.1*,64.5*,3.6,-2.1
CCOC(=O)c1nnc(-c2ccc(C)cc2)nc1Oc1ccc(Cl)cc1Cl,x,10.9,62.7*,8.8,5.0*
CCC1=Nc2cc(C(=O)NCCCOC)ccc2Sc2ccccc21,-25.8,-21.5,33.0,59.9*,-4.0
CCOc1ccc(-c2nc(C#N)c(N3CCCCCC3)o2)cc1,-10.1,-2.6,x,1.2,5.7*
COCCNC(=O)c1c(NC(=O)c2nc(SC)ncc2Cl)sc2c1CCCC2,x,27.9,2.6,22.9,-2.2
COc1ccc(NC(=O)c2cccnc2SC)cc1S(=O)(=O)N1CCCCC1,x,x,12.4,x,0.1
Cc1nc2ccc(NC(=O)c3cc(S(=O)(=O)N4CCOCC4)ccc3C)cc2s1,6.7,15.2,91.9*,2.8,-2.7
O=C(CSc1ncn(-c2ccccc2)n1)Nc1ccc2c(c1)OCO2,-20.2,x,20.2,x,-2.6
O=C(Nc1nnc(C(F)(F)F)s1)C1COc2ccccc2O1 (stereo not given),-11.0,-32.0,8.6,25.3,5.3*
O=S(=O)(Cc1ccc(Cl)cc1)c1ccccc1-c1nnc(-c2ccc(Cl)cc2)o1,x,-1.4,16.9,11.9,-5.1
O=C(NC1CCCCC1)N(CCN1CCOCC1)Cc1cc2cc3c(cc2[nH]c1=O)OCCO3,7.3,32.8*,x,1.1,-4.0
Cn1ncc2c(NNC(=O)c3ccc(Cl)cc3Cl)ncnc21,x,x,x,x,1.6
COc1ccc(-n2nnnc2S(=O)(=O)CC(=O)N2CCCCC2)cc1,0.3,6.3,81.7*,u,-5.0
Cc1ccccc1-c1cc(-c2ccccc2O)on1,x,-30.2,1.6,47.3*,-5.1
CCOC(=O)N1CCN(C(=O)C2CCN(S(=O)(=O)c3cc(OC)ccc3OC)CC2)CC1,x,x,71.9*,x,x
O=C(Nc1ccn(Cc2c(F)c(F)cc(F)c2F)n1)c1ccc(COc2cc(Cl)ccc2Cl)o1,x,-14.1,2.5,-30.0,2.8
CC(C)c1cc(NCC2CCCO2)n2c(nc3ccccc32)c1C#N (stereo not given),-8.3,6.0,10.4,11.1,-2.5
Cc1cccc(CC2S/C(=N/c3ccccn3)NC2=O)c1 (stereo not given),-11.1,18.4,-27.5,-30.7,10.2*
N=c1sccn1CC(=O)NCCc1ccc(Cl)cc1,2.5,-0.2,80.8*,-10.8,-3.3
Cc1ccc(S(=O)(=O)NC(=O)c2cc(C)n(-c3cc(S(=O)(=O)N4CCOCC4)ccc3N3CCCC3)c2C)cc1,x,-0.9,-8.8,-26.9,5.0*
COc1ccc(/C(O)=C2\C(=O)C(=O)N(CCN3CCOCC3)C2c2ccccc2OC)cc1 (stereo not given),10.7,x,41.7,x,0.5
CC(=O)Nc1ccc(S(=O)(=O)N(C)c2ccccc2)cc1,-9.3,x,-20.7,x,-3.6
O=C(c1ccc(-c2cccc(Cl)c2)o1)N1CCN(c2ccc([N+](=O)[O-])cc2)CC1,x,x,-0.6,x,4.7*
SMILES,MRP reversal,F-actin modifier,E-sel TNF inh,VCAM1 TNFa inh,MRP1 act
COc1ccc(S(=O)(=O)Nc2ccc(C)cc2)cc1N(C)S(=O)(=O)c1ccc(Cl)cc1,x,-7.7,100.0*,-3.3,3.1
CCCOc1ccc(/C(O)=C2/C(=O)C(=O)N(CCOC)C2c2cccnc2)cc1 (stereo not given),-12.1,-25.9,-10.9,86.8*,-2.2
CCc1ccc2oc(-c3cc(N)ccc3Cl)nc2c1,-13.5,x,-34.0,x,-4.0
Cc1nn(Cc2ccccc2)c(C)c1NC(=O)c1noc2c1CCc1ccccc1-2,18.4,-3.5,2.7,-6.4,6.5*
Cc1cccc(OCc2nc(-c3nonc3N)no2)c1C,-18.1,x,-46.0,x,5.2*
COc1ccc(-c2[nH]ncc2-c2cnn(-c3ccccc3)c2)c(O)c1,x,2.7,6.2,10.4,46.4*
Cc1ccc2c(c1)nnn2C1CCN(C(=O)C2CCCCC2)CC1,5.0,x,-3.1,x,1.5
O=C(O)c1ccc2c3c(ncnc13)-c1ccccc1C2=O,-38.0,x,x,x,-4.1
CCN1C/C(=C/c2ccc(OC)c(O)c2)C(=O)/C(=C/c2ccc(OC)c(O)c2)C1,x,x,60.3*,x,x
CCCc1nc2c(sc3nc4c(cc32)COC(C)(C)C4)c(=O)n1CCN(C)C,x,x,-0.7,x,x
CCOC(=O)C1=NNC2(c3ccc(C)cc3)C(=O)N(c3ccc(Cl)cc3)C(=O)C12 (stereo not given),x,x,2.0,x,-0.4
CCOC(=O)Cn1c(=O)oc2cc(S(=O)(=O)N3CCN(C(=O)c4ccco4)CC3)ccc21,x,x,-10.3,x,-1.6
O=C(COc1nsnc1N1CCOCC1)N/N=C/c1ccccc1O,x,x,x,x,5.5*
COc1ccccc1C(=O)NCCN1CCN(C(=O)c2ccccc2OC)CC1,-17.9,18.1,100.0*,13.1,-0.9
CC(OC(=O)CCc1nc2ccccc2c(=O)[nH]1)C(=O)c1ccc(Br)cc1 (stereo not given),x,x,x,x,-0.6
Cc1ccccc1NC1=C/C(=N\S(=O)(=O)c2cccs2)c2ccccc2C1=O,x,-2.4,76.2*,85.8*,-2.6
CCCC1=Nc2cc(C(=O)NCCCOCC)ccc2Sc2ccccc21,-23.4,-46.2,-9.2,94.1*,-4.5
COc1cc(CN2CCN(c3ccc(C)cc3)CC2)cc([N+](=O)[O-])c1O,x,4.6,99.9*,8.9,-1.9
CCCC(=O)c1ccc(N2CCOCC2)c(F)c1,x,-94.0,13.4,1.2,-1.8
c1ccc(-c2csc3ncnc(N4CCc5ccccc5C4)c23)cc1,x,x,-3.9,x,-1.7
CCOC(=O)c1c(-c2cccc([N+](=O)[O-])c2)csc1NC(=O)C1CCCCC1,x,x,x,x,9.4*
O=C(O)c1nn2c(C(F)(F)F)cc(-c3cccs3)nc2c1Cl,x,x,x,x,0.3
C=CCn1c(COc2ccc(Cl)cc2)nnc1SCC(=O)N/N=C/c1cccc(O)c1,x,65.6*,-6.7,5.6,2.9
Cc1ccc(NC2SC(=O)N(CC(=O)O)C2=O)cc1 (stereo not given),11.6,1.2,-3.1,11.6,-1.5
COc1ccc(-n2nc3c(c2NC(=O)c2ccc(Br)cc2)CS(=O)C3)cc1 (stereo not given),7.0,-13.5,x,-3.4,-0.9
SMILES,MRP reversal,F-actin modifier,E-sel TNF inh,VCAM1 TNFa inh,MRP1 act
CCc1cccc(CC)c1NC(=O)COC(=O)c1cccc(-c2ccc(OC(C)=O)cc2)c1,x,x,73.7*,x,1.8
COc1ccc(-n2nc3c(c2NC(=O)c2cc(Br)ccc2Cl)CS(=O)C3)cc1 (stereo not given),15.5,-6.0,82.9*,-5.9,-1.7
Cc1ccc(NC(=O)COC(=O)c2csc3c2CCC(C)C3)cc1S(=O)(=O)N1CCCCC1 (stereo not given),x,x,x,x,4.6
Cc1cccc(CC2CC(=O)N(c3nc4ccccc4s3)C2=O)c1 (stereo not given),x,x,-1.8,x,x
COC(=O)N/N=C/c1ccc(-c2cc(Cl)cc(Cl)c2)o1,x,x,x,x,8.5*
C/C(=N\Nc1cc(Cl)nc(C)n1)c1ccccc1,x,-12.4,-74.5,26.0,0.2
